TDP1 inh: inhibitors of human tyrosyl-DNA phosphodiesterase TDP1; hit rate 0.28% among 350,000; recombinant TDP1, AlphaScreen DNA substrate cleavage; AID 485290; Potency, µM (series often up to 130 µM), for the others: at the top dose activity change, negative = inhibition, hits mostly inhibitors; also: potency is read from the fitted curve at half-maximal effect; nearly all actives have a fitted effect of over 40% in size
Target sequence (Q9NUW8 whole entry, looked up): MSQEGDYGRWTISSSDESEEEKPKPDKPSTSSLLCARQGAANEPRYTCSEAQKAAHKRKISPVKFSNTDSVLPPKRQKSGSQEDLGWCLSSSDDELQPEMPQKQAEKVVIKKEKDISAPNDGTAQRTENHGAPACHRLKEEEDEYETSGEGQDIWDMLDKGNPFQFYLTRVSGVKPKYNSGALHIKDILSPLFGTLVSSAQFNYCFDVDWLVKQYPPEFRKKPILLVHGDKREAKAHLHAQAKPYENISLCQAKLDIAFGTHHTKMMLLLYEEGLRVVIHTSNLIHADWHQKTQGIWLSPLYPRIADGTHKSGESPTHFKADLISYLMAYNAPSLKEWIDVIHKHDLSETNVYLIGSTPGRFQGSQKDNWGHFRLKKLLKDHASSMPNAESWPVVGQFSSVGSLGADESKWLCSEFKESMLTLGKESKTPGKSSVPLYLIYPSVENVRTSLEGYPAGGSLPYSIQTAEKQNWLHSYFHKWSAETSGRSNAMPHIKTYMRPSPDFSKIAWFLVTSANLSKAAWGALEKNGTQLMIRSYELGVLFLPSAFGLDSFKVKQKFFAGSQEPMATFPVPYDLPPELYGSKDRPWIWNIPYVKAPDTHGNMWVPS
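Recombinant E. coli-expressed Tdp1 (1 nM) preincubated with compound 15 min at RT, then 5'-biotin/3'-phosphotyrosine-FITC DNA substrate (15 nM) added for 5 min. AlphaScreen beads (10 ug/ml) added, 10 min RT; tyrosine-FITC cleavage read as signal loss.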
TDP1 cell CPT: DT40-hTDP1 cell growth loss with CPT; Potency, µM (titrated, usually from 46.2 µM), for inactives: at the highest dose activity change, negative = growth inhibition, most hits filed as inhibitors; chicken DT40 Tdp1-/-;hTDP1 cells + 20 nM CPT, ATP luminescence, 48 h; hit rate 12% among 420,000; also: potency is read from the fitted curve at half-maximal effect; nearly all actives have a fitted effect of over 55% in size
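Cell growth measured by CellTiter-Glo luminescence after a minimum 48 h, 37 C compound exposure with 20 nM CPT in Tdp1-knockout DT40 cells stably expressing hTDP1, seeded 400/well; qHTS titration format.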
IL1B secr inh: inhibitors of inflammasome signaling (IL-1 beta secretion). THP-1 LPS/ATP IL-1B secretion, AlphaLISA, 16 h; active compounds read low. activity change, % at 57.5 µM. hit rate 4.7% among 360,000. AID 743279; in the data active = activity change below about -50%; inconclusive = mostly about -30% to -49%
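THP-1 cells pretreated 1 hr with compounds (up to 57.5 uM final), then stimulated with LPS (250 ng/mL final) plus ATP (1.25 mM final); secreted IL-1B measured by AlphaLISA after 16 hr, decreased signal indicating inhibition.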
TDP1 cell noCPT: qHTS for Inhibitors of human tyrosyl-DNA phosphodiesterase 1 (TDP1): qHTS in cells in absence of CPT; AID 686978, 2013; Potency, µM (series often up to 46.2 µM), for the others: at the highest dose activity change, negative = growth inhibition, usual class: inhibitors; hit rate 15% among 420,000; DT40 Tdp1-/- hTDP1 cells, no CPT, ATP luminescence, 48 h; also: potency is read from the fitted curve at half-maximal effect; nearly all actives have a fitted effect of over 55% in size
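Growth of hTDP1-complemented DT40 Tdp1-knockout cells is measured by ATP luminescence after at least 48 hr compound exposure at 37 °C, with DMSO substituting for the 20 nM CPT used in the parallel screen.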
CtBP-E1A inh: CtBP/E1A binding inhibition. AlphaScreen GST-E1A/His-CtBP binding, 1536-well; active compounds read low. activity change, % (no concentration beside the values). hit rate 0.49% among 340,000. AID 651724; in the data active = activity change below about -65%; inconclusive = mostly about -30% to -63%
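Protein mix (5X: 125 nM each GST-E1A, His-CtBP) was incubated with pinned compound 2 h at 37 deg C in dark, in 50 mM Tris pH 8.0 buffer with 300 mM NaCl. Glutathione donor and nickel acceptor beads followed; AlphaScreen signal read after 1 h.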
Six1-Eya2 blk: Six1/Eya2 interaction inhibition; Q15475+O00167; AlphaScreen GST-Six1/His-Eya2 binding, biochemical; active compounds read low; activity change, % (test concentration not listed); hit rate 0.56% among 360,000; in the data active = activity change below about -65%; inconclusive = mostly about -30% to -63%
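GST-Six1 + His-Eya2 (5X stock: 250/500 nM); Tris pH 8.0, 300 mM NaCl, 0.05% BSA, 0.02% Tween 20; GSH donor/Ni acceptor beads; 1 h 37 °C dark; AlphaScreen readout.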
The depositor's hits bear a star; ? = inconclusive; / = not tested or not shown; ! = not confirmed by another sample; [ ] = remark or other dose. This is a sample that favours compounds with a hit; in the whole collection about 18% have one here. Unless noted, calls follow the shape of the dose curve; as a rule, active = well fitted curve in the direction sought with a large enough effect; inconclusive = small, poorly fitted or top-dose-only effect, or another doubt; inactive = no such curve, though single readings can be large; an effect the other way counts as inactive or inconclusive. % is scaled to controls: 0 for no effect and ±100 for the full control effect.

SMILES	TDP1 inh	TDP1 cell CPT	IL1B secr inh	TDP1 cell noCPT	CtBP-E1A inh	Six1-Eya2 blk
O=C1[C@H]2[C@H]3[C@H](O)[C@H](O)C/C(=N/OCc4ccccc4)[C@@H]3CC[C@@H]2C(=O)N1c1cccc(Oc2ccccc2)c1	6%[21 µM]	/	/	/	/	/
CCOC(=O)Cc1cc(-c2ccccc2)nc2ccc3ccccc3c12	/	?	28	13µM*	-2	36
COC(=O)c1cc(Cl)c(NC(=O)/C=C/c2ccc(OC)c(OC)c2)cc1OC	3%	?	-3	23µM*	-7	-3
COc1ccc(S(=O)(=O)c2cn(Cc3ccccc3)c3cc(N4CCCC4)c(F)cc3c2=O)cc1	2%	?	/	5.2µM*	/	/
COc1cc(NC(=O)COC(=O)CCc2nc3ccccc3c(=O)[nH]2)cc(OC)c1	0%	2%	20	?	1	-11
COc1ccccc1C(=O)O/N=C(/c1ccncc1)c1ccc([N+](=O)[O-])cc1	6%	-5%	28	-2%	6	-9
Cc1ccc(CSc2oc(-c3ccco3)nc2S(=O)(=O)c2ccc(Br)cc2)cc1	-3%	?	/	?	/	/
O=C(c1cc(Sc2ccc(Cl)cc2)nc2ccccc12)N1CCN(c2ccccn2)CC1	7%	?	-7	?	-6	-9
CSCCC(NC(=O)c1ccccc1)C(=O)Nc1ccc(C)cc1 (stereo not drawn)	3%	-8%	-12	2%	3	5
COc1cccc2c(=O)c(C/C=C(/C)Cl)c(C)[nH]c12	2%	-1%	5	?	-1	-6
CCCCNC(=O)c1sc2ncnc(N3CCc4ccccc4C3)c2c1C	1%	15µM*	-12	8.2µM*	4	-7
CC1(C(=O)Nc2ccc3c(c2)OCO3)CCN1Cc1csc2ccccc12 (stereo not drawn)	/	23µM*	?	?	-26	-26
O=C(COc1ccc(NS(=O)(=O)c2ccc(F)cc2)cc1)N1CCOCC1	4%	-2%	-11	-21%	/	-4
COc1ccc(/C=C/C(=O)N2c3ccccc3Sc3ccc(C(F)(F)F)cc32)cc1	0%	?	-3	18µM*	-15	-17
COc1ccccc1CNC(=O)Cn1c(=O)oc2ccccc21	3%	-1%	/	-19%	/	/
CSc1ccc(Cn2c(C)c(C(=O)NCc3cccc(C(F)(F)F)c3)sc2=O)cc1	/	?	-12	?	-5	-2
COc1ccc(CC(=O)NCC(c2ccc(N(C)C)cc2)N2CCOCC2)cc1 (stereo not drawn)	1%	?	/	?	/	/
COc1ccc2c(C(=O)CN3CCN(CCO)CC3)c[nH]c2c1	0%	-5%	11	-7%	6	3
Cc1ccc(NC(=O)c2oc3ccc(S(=O)(=O)N4CCC5(CC4)OCCO5)cc3c2C)c(C)c1	5%	8.2µM*	/	6.5µM*	/	/
O=C(COC(=O)c1ccccc1)Nc1cc(S(=O)(=O)N2CCCCCC2)ccc1Cl	0%	?	25	?	14	3
O=C(Nc1c(C(=O)N2CCOCC2)oc2ccccc12)c1cccc([N+](=O)[O-])c1	5%	?	?	-14%	-3	0
O=C(Nc1ccc2c(c1)OCCO2)C(c1ccccc1)n1c(=O)c(-c2ccco2)nc2ccccc21 (stereo not drawn)	/	4.1µM*	-4	?	-3	-9
COc1cccc(NC(=O)N(Cc2c[nH]c3ccccc23)C2CCCCCC2)c1	5%	12µM*	/	9.2µM*	/	/
Cc1ccc(C(=O)N/N=C/c2ccc(-c3cccc(C(F)(F)F)c3)o2)cn1	/	2.9µM*	3	2.6µM*	1	-13
CS(=O)(=O)Nc1cccc(-c2ccc3ncnc(N4CCOCC4)c3c2)c1	/	4.1µM*	/	13µM*	/	/
SMILES	TDP1 inh	TDP1 cell CPT	IL1B secr inh	TDP1 cell noCPT	CtBP-E1A inh	Six1-Eya2 blk
Cc1cccc(N(CC(=O)NC2CCCC2)C(=O)c2csnn2)c1C	2%	-15%	-4	4%	6	4
COc1ccc(OC)c(NC(=O)C2(C)CCN2Cc2ccsc2)c1 (stereo not drawn)	/	16µM*	-9	12µM*	-11	-22
Cc1nc2ccccn2c1-c1csc(Nc2cccc(O)c2)n1	-3%	0.73µM*	-104*	1.6µM*	0	-5
CCOc1cc(C(=O)N2CCN(c3ccccc3)CC2)cc(OCC)c1OCC	10%	?	-17	?	1	-3
COc1cc(NC(=O)Cc2cccs2)cc(OC)c1	-4%	?	-2	18µM*	3	-2
CSc1nc(SCC(=O)NCc2ccco2)c2c3c(sc2n1)COC(C)(C)C3	4%	13µM*	86	8.2µM*	4	-13
O=C1[C@H](Cc2ccccc2)NCCCC[C@H](c2ccc(Cl)cc2)N1Cc1ccc(Cl)cc1	/	23µM*	?	18µM*	/	-9
CCOc1cccc2sc(N(CCN(C)C)C(=O)c3cc4ccccc4cc3OC)nc12	12%	23µM*	-58*	?	?	?
O=S1(=O)CC(N2CCCCC2)CN1Cc1ccc(F)cc1 (stereo not drawn)	/	-2%	-23	-17%	4	1
Cc1cc2c(c(-c3ccc(Cl)cc3)c1)OC(CNC(=O)Cc1c(C)noc1C)C2 (stereo not drawn)	/	0%[9.04 µM]	/	-18%	/	/
Nc1c(C(=O)NC2CCCC2)c2nc3ccccc3nc2n1/N=C/c1cccnc1	/	16µM*	-16	18µM*	2	-4
Cc1c(C(=O)C(=O)N2CC=C(c3ccccc3)CC2)c2ccccc2n1C	1%	2.9µM*	33	2.6µM*	0	-8
Cc1ccc(C(=O)N2CCc3ccccc32)o1	6%	-17%	-4	3.3µM*	-2	0
O=C(CCn1c(=O)c2cccn2c2cccnc21)N1CCN(c2cccc(Cl)c2)CC1	6%	18µM*	23	15µM*	1	-1
CC(C)(C)[C@]1(O)CCN2C[C@H]3c4ccccc4CCc4cccc(c43)[C@@H]2C1	6%	8.2µM*!	-16	12µM*	10	1
Cc1ccc(-c2nc(=S)c3c(n2Cc2ccco2)CCCC3)cc1	3%	?	30	?	-2	1
Cc1oc(-c2cccc(Cl)c2)nc1CN1CCCC(C(=O)NCc2ccc(Cl)cc2)C1 (stereo not drawn)	-1%	8.2µM*	/	7.3µM*	/	/
CC(C)c1ccc(Nc2c(-c3ccc(N4CCOCC4)cc3)nc3ncccn23)cc1	-5%	-18%	/	-24%	/	/

High-throughput results (PubChem)
